Results taken from PubChem BioAssay (NCATS).
Inconclusive results are not listed. Activity calls are given as the source filed them. The call rests on the fitted dose curve; in most records, active means well fitted inhibition curve with a large enough effect; inconclusive means small, poorly fitted or top-dose-only effect, or effect the other way; inactive means flat fitted curve, though single readings scatter.

Assay: qHTS for Inhibitors of Plasmodium falciparum (CP250) proliferation (AID 504320);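 further: plate controls were DMSO vehicle for no effect and 0.29 µM artemisinin control for full effect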
Conditions: P. falciparum CP250 in erythrocytes, SYBR Green DNA, 72 h; series mostly up to 6.7 µM; activity change, negative = inhibition: at the top concentration
Method in brief: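 Parasite growth measured as SYBR Green DNA fluorescence (ex 485, em 535 nm) after overnight lysis following 72 h culture at 37 °C, 0.3% parasitemia, 2.5% hematocrit. Values normalized against DMSO and 0.29 uM artemisinin controls, with plate-stack correction.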

Activity change, negative = inhibition, inactive:
CCCCc1nc2c(c3c1C[C@H](C)OC3)CN(C(=O)Cc1cccc(OC)c1)CC2 1.1%, COC(=O)C1=C(C(=O)OC)[C@@H]2N(C)c3ccccc3[C@@]23C[C@@H](C(=O)OC)N(S(=O)(=O)c2c(C)noc2C)C3=N1 5.24%, C=CCNC(=O)N1CCc2nc(COc3ccccc3)c3c(c2C1)CO[C@@H](C)C3 -1.95%, COC(=O)CCCC1=CC2=C(c3ccccc3)C(=O)C(C)(OC(=O)C3CCCC3)C(=O)C2=CN1CCCOC(C)C (stereo unspecified) 1.24%, CC1(OC(=O)CCc2ccccc2)C(=O)C=C2C=C(c3ccc(C#N)cc3)N(C3CCCC3)C=C2C1=O (stereo unspecified) -3.6%, C=CCN1C=C2C(=O)C(C)(OC(=O)CCc3ccccc3)C(=O)C=C2C=C1c1ccc(C#N)cc1 (stereo unspecified) 3.57%, Cc1cc2c(c(=O)n1-c1ccccc1)[C@H]1O[C@](c3ccsc3)(Cc3cc(C#N)ccc31)O2 -10.8%, COC(=O)C1=C(C(=O)OC)[C@@H]2N(C)c3ccccc3[C@@]23C[C@@H](C(=O)OC)N(S(=O)(=O)c2ccc4c(c2)OCCN4C)C3=N1 -16.9%, C[C@H]1Cc2c(-c3ccccc3)nc3c(c2CO1)CN(C(=O)c1cc(I)ccc1F)CC3 0.61%, COC(=O)C1=C(C(=O)OC)[C@@H]2N(Cc3ccccc3)c3ccccc3[C@@]23C[C@@H](C(=O)OC)N(C(=O)COCc2ccccc2)C3=N1 -1.11%, CCCCc1nc2c(c3c1C[C@H](C)OC3)CN(C(=O)NCCCC(=O)OCC)CC2 0.599%, COC(=O)C1=C(C(=O)OC)[C@@H]2N(C)c3ccc(OC)cc3[C@@]23C[C@@H](C(=O)OC)N(S(=O)(=O)c2ccc(OC)cc2)C3=N1 3.47%, CC#CCN1c2ccccc2[C@]23C[C@@H](C(=O)OC)N(C(=O)OCC)C2=NC(C(=O)OC)=C(C(=O)OC)[C@H]13 -2.45%, C=CCN1c2ccccc2[C@]23C[C@@H](C(=O)OC)N(C(=O)c4cc(C)oc4C)C2=NC(C(=O)OC)=C(C(=O)OC)[C@H]13 1.94%, COC(=O)C1(C(=O)OC)CC(CO)C(=O)[C@@H]1c1ccccc1 (stereo partly specified) -3.08%, CC(C)CON=C1C[C@@H](O)[C@@H](O)[C@@H]2[C@H]3C(=O)N(C4CCCCC4)C(=O)[C@@H]3CC[C@H]12 -9.49%, COC(=O)C1=C(C(=O)OC)[C@@H]2Nc3ccccc3[C@@]23C[C@@H](C(=O)OC)N(C(=O)c2ccco2)C3=N1 2.56%, C=CCN1c2ccccc2[C@]23C[C@@H](C(=O)OC)N(S(=O)(=O)c4ccc(C#N)cc4)C2=NC(C(=O)OC)=C(C(=O)OC)[C@H]13 4.12%, CCCCS(=O)(=O)N1C2=NC(C(=O)OC)=C(C(=O)OC)[C@@H]3Nc4ccccc4[C@]23C[C@H]1C(=O)OC 5.58%, C=CCN1c2ccccc2[C@]23C[C@@H](C(=O)OC)N(C(=O)C4CCC4)C2=NC(C(=O)OC)=C(C(=O)OC)[C@H]13 4.44%, O=C(C=Cc1ccc2c(c1)OCO2)c1ccccc1 1.87%, COc1cccc([C@@H]2Oc3ccc(Br)cc3C(=O)[C@@H]2OC(=O)Nc2ccc(OC(F)F)cc2)c1 7.34%, COC/C=C/C1=CC2=CC(=O)C(C)(OC(=O)c3cnc4ccccc4n3)C(=O)C2=CN1c1ccc(OC)cc1 (stereo unspecified) -18.9%, COC(=O)C1=C(C(=O)OC)[C@@H]2N(C)c3ccccc3[C@@]23C[C@@H](C(=O)OC)N(S(=O)(=O)c2ccc(OC)cc2)C3=N1 -2.46%, COC(=O)[C@@H](NC(=O)N1CCc2nc(-c3ccc(OC)cc3C)c3c(c2C1)CO[C@@H](c1ccccc1)C3)C(C)C -19.6%, COC(=O)C1=C(C(=O)OC)[C@@H]2N(C)c3ccccc3[C@@]23C[C@@H](C(=O)OC)N(S(=O)(=O)c2cccs2)C3=N1 -1.11%, CC1(OC(=O)CCc2ccccc2)C(=O)C=C2C=C(c3ccc(C#N)cc3)N(CCc3c[nH]c4ccccc34)C=C2C1=O (stereo unspecified) 4.75%, C=C(C(C)=O)C(O)c1ccc2ccccc2c1 (stereo unspecified) -0.347%, C=CCN1c2ccccc2[C@]23C[C@@H](C(=O)OC)N(S(=O)(=O)CCCC)C2=NC(C(=O)OC)=C(C(=O)OC)[C@H]13 1.87%, CCCCS(=O)(=O)N1C2=NC(C(=O)OC)=C(C(=O)OC)[C@@H]3N(C)c4ccc(OC)cc4[C@]23C[C@H]1C(=O)OC -15.9%

Potency, inactive:
CCCCc1nc2c(c3c1C[C@H](C)OC3)CN(C(=O)c1cc(I)ccc1F)CC2
